Each structure is given as a SMILES string.

These results are taken from PubChem BioAssay.

Assay [1] concerns Human papillomavirus type 1a protein E7 (residues 44-93). The experiment in a line: HPV1a E7 fragment binders on microarrays, primary screen, biochemical, small-molecule microarray, residues 44-93, 635 nm fluorescence (AID 1108).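 Note: E7 fragment applied at 1 µg/mL in TBST for 1 h at 4 C; score combines spot fluorescence with its signal to noise ratio.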 The note with it: small-molecule microarray binding, fluorescence 635 nm; higher = more signal.
The nature of assay [2]: modulators of HCV replicon luciferase signal, primary screen, HCV replication inhibitor project, Huh7 cells, luciferase reporter (AID 1109).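 Note: huh7 hepatoma cells harbouring a luciferase neomycin HCV replicon reporter; luciferase luminescence as measure of HCV replicon replication; test concentration not given here.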 Particulars: 48 h, higher = more signal.
Assay [3] addresses Left-right determination factor 2 (Homo sapiens) (UniProt O00292). The experiment in a line: LEFTY2 binders on small-molecule microarrays, primary screen, biochemical, small-molecule microarray, 635 nm fluorescence scan (AID 1110). Particulars: LEFTY2 binding, higher = more signal.
Assay [4] addresses Calmodulin-1 (Homo sapiens) (UniProt P0DP23). The assay can be described thus: CALM1 binders on microarrays, EGTA buffer, profiling panel, biochemical, small-molecule microarray, Cy5-labelled CALM1 (AID 1111).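 Note: labelled calmodulin applied in Tris saline Tween buffer holding calcium plus EGTA and DTT.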 Particulars: Cy5-CALM1 binding fluorescence, higher = more signal.
The target is the same in assay [5]. The experiment in a line: calcium-bound CALM1 binders on microarrays, profiling panel, artefact control for SMM control-protein annotation, biochemical, small-molecule microarray, Cy5-labelled CALM1, plus calcium (AID 1112).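 Note: score merges spot fluorescence with signal to noise from triplicate slides.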 The note with it: Cy5-CALM1 binding fluorescence, higher = more signal.
Assay [6] is described as follows: small-molecule microarray binders of probe aWnt5a, primary screen, biochemical, biotinylated probe, 635/667 nm fluorescence (AID 1113).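 Note: score merges 667 nm fluorescence intensity with signal-to-noise per printed feature.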 The note with it: higher = more signal.
Assay [7] can be described thus: small-molecule microarray binders of probe aShh, primary screen, biochemical, biotinylated probe, 635/667 nm fluorescence (AID 1114).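 Note: probe is biotin-labelled aShh protein from a stem cell growth factor screen; measures binding of labelled protein to compounds printed on the slide; score merges feature fluorescence at 667 nm with signal-to-noise.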 Particulars: higher = more signal.
Assay [8] is described as follows: small-molecule microarray binders of probe aNog, primary screen, biochemical, biotinylated probe, 635/667 nm fluorescence (AID 1115).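 Note: probe is biotinylated aNog protein used at 0.15 µg/mL for 1 h at 4 C; z-score combines 667 nm fluorescence of each spot with its signal to noise.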 Particulars: higher = more signal.
Assay [9] concerns the target Torsin-1A-interacting protein 1 (Homo sapiens) (UniProt Q5JTV8). The experiment in a line: LAP1 binders from COS7 cell lysate, primary screen, small-molecule microarray, 635/667 nm fluorescence (AID 1116). The note with it: COS7-hLAP1 lysate binding, 635 nm fluorescence, higher = more signal.
In assay [10] the target is Alpha-bungarotoxin (Bungarus multicinctus) (UniProt P60615). The assay can be described thus: alpha-bungarotoxin binders on microarray, profiling panel, artefact control for SMM control protein annotation, biochemical, small-molecule microarray, Alexa647 label, 635/667 nm fluorescence (AID 1117). The note with it: alpha-BTX-A647 binding fluorescence, higher = more signal.
Chain of Alpha-bungarotoxin (Bungarus multicinctus) (P60615 whole entry, looked up): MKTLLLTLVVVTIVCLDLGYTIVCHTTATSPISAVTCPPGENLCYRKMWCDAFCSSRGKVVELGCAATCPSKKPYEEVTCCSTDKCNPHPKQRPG

Chain of Left-right determination factor 2 (Homo sapiens) (O00292 whole entry, looked up): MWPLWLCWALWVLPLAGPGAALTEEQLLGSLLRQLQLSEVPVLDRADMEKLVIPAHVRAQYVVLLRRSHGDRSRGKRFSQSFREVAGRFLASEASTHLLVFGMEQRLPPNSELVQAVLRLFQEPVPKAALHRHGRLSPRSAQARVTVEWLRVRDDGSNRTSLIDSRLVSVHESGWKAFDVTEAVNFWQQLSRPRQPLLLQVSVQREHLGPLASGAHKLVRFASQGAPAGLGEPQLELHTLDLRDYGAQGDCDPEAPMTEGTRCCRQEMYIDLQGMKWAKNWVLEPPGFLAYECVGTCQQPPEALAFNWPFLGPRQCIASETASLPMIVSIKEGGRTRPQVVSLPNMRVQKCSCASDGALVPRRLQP
Chain of Torsin-1A-interacting protein 1 (Homo sapiens) (Q5JTV8 whole entry, looked up): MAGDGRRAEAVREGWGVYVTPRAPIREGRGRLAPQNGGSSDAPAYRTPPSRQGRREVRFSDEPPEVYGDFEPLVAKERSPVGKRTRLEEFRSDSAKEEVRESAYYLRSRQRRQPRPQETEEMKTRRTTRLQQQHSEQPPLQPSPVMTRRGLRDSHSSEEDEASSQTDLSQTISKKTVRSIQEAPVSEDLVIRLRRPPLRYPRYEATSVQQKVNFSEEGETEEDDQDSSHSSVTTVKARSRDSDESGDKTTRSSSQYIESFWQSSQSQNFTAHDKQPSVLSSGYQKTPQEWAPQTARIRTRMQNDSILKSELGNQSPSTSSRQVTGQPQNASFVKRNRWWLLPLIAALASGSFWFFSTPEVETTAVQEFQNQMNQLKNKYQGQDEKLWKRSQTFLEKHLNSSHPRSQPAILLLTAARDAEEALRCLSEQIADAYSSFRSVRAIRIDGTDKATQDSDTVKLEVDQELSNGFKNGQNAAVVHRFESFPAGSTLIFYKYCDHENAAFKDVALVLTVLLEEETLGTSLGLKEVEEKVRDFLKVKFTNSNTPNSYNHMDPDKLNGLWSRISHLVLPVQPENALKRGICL

Consider `CC(C)C(CO)N1C(=O)[C@@H]2[C@H]3C(=O)OCC=C[C@H]3OC23C=CCN(c2ccc4ccccc4c2)C(=O)[C@@H]13` (stereo not given in full), for which the composite z-score in assay [1] is -0.177; in assay [3], -0.425; in [4], -0.468; in assay [5], -0.367; in assay [6], -0.148; in assay [7], -0.283. Also, the composite z-score in assay [8] is -0.463; in assay [9] it was -1.05; in assay [10] it was -0.256. For the same molecule, the z-score in [2] is -0.453.

Turning to `O=C1OCCC/C=C\[C@H]2OC34C=CCN(Cn5nnc6ccccc65)C(=O)[C@H]3N(CCCO)C(=O)[C@@H]4C12` (stereo not given in full), the composite z-score was 0.692 in assay [1]; -2 in [3]; -0.44 in [4]; 0.458 in [5]; -0.191 in assay [6]; 0.0952 in [7]. Besides, the composite z-score was 0.574 in assay [8], 2.11 in [9] and -1.75 in assay [10]. In assay [2], the z-score was -1.01.

For `CC(C)OC(=O)C1=CCC(c2cccc(Cl)c2)O1` (stereo not given), the composite z-score in assay [1] was 1.07; in assay [3], -1.44; in assay [4], 0.222; in [5] it was 0.45; in [6], 0.0654; in [7] it was 0.16. For the same molecule, the results for the composite z-score in [8], in assay [9] and in assay [10] were -0.347, 0.0025 and 0.274, respectively. For the same molecule, the z-score in assay [2] is -2.34.

`O=C1O[C@H](c2ccccc2)[C@H](c2ccccc2)N2[C@H]1[C@@H](C(=O)NC[C@H](O)c1ccccc1)[C@]1(C(=O)Nc3ccc(C#CC4=CCCCC4)cc31)[C@H]2c1ccc(O)cc1`: the composite z-score in assay [1] is 1.38; in assay [3], 0.538; in [4] it was 0.784; in assay [5], -0.566; in assay [6], -0.0403; in [7] it was -0.0146. The results for the composite z-score in assay [8], in assay [9] and in [10] were 0.0129, 0.705 and 1.52, respectively. Further, the z-score in [2] is -2.02.

In the case of `C=CCCN(CC#C[C@H]1Oc2ccccc2S(=O)(=O)N2CCC[C@@H]12)S(=O)(=O)c1ccc(C)cc1`, the composite z-score in [1] was 0.328; in [3], 0.148; in assay [4] it was -0.498; in [5] it was -0.863; in assay [6] it was -0.0125; in [7], 0.0048. In addition, the composite z-score in assay [8] was -0.183; in assay [9], 0.631; in assay [10], -0.189. Further, in assay [2], the z-score was -1.92.

Regarding `CCCNC(=O)[C@@]1(C)c2ccccc2C(=O)N(Cc2ccc(OC(F)(F)F)cc2)[C@H]1c1ccc(CO)cc1`, the composite z-score in assay [1] is -0.481; in [3], -0.808; in assay [4], 0.149; in assay [5], -0.124; in assay [6] it was -0.0685; in [7], -0.222. Besides, the composite z-score is 0.597 in assay [8], 1.28 in [9] and 0.0855 in assay [10]. In addition, in assay [2], the z-score is -0.16.

Regarding `NC(=O)NCC#Cc1ccc2c(c1)[C@]1(C(=O)N2)[C@H](c2ccc(O)cc2)N2[C@H](c3ccccc3)[C@H](c3ccccc3)OC(=O)[C@H]2[C@@H]1C(=O)N1CCN(c2ncccn2)CC1`, the composite z-score in assay [1] was 0.237; in assay [3] it was 0.158; in assay [4], 0.301; in assay [5], 0.476; in [6] it was -0.13; in assay [7], -0.349. Further, the composite z-score amounted to 0.789 in assay [8], 0.811 in assay [9] and 0.772 in assay [10]. The same molecule gave a z-score in assay [2] of -0.762.

`COCCCNC(=O)[C@@]1(Cc2ccccc2I)c2ccccc2C(=O)N(Cc2ccccc2)[C@H]1c1ccc(CO)cc1`: the composite z-score in [1] was 0.609; in assay [3], -2.53; in assay [4], -0.387; in assay [5], 0.239; in assay [6], -0.232; in assay [7], -0.0146. The composite z-score in assay [8] is 0.0327; in assay [9], 0.258; in assay [10] it was -1.4. Further, the z-score in assay [2] was -1.38.

In the case of `COCCCNC(=O)[C@]1(Cc2ccccc2N=[N+]=[N-])N=C(c2ccc(OCCCO)cc2)O[C@@H]1c1ccccc1CN=[N+]=[N-]`, the composite z-score in [1] was found to be 1.45; in assay [3] it was 0.331; in assay [4], 1.5; in assay [5] it was 0.813; in [6] it was 0.0952; in assay [7], 0.496. The composite z-score in [8] was 0.555; in assay [9], 1.39; in assay [10], 1.01. Also, the z-score in assay [2] is -3.09.

Consider `COC(=O)C(CC#Cc1ccc2c(c1)[C@]1(C(=O)N2)[C@H](C(=O)N2CCCCCCC2)[C@H]2C(=O)O[C@H](c3ccccc3)[C@H](c3ccccc3)N2[C@@H]1c1ccccc1OCCO)C(=O)OC`, for which the composite z-score in [1] was 1.6; in assay [3], 1.8; in assay [4] it was 3.11; in assay [5], 1.85; in [6], 1.59; in [7] it was 3.17. The results for the composite z-score in assay [8], in [9] and in assay [10] were 3.79, 6.01 and 4.45, respectively. In assay [2], this molecule returned a z-score of -1.88.

As to `COc1ccc(C#Cc2ccc3c(c2)[C@]2(C(=O)N3)[C@H](c3ccc(OCCO)cc3)N3[C@H](c4ccccc4)[C@H](c4ccccc4)OC(=O)[C@H]3[C@@H]2C(=O)Nc2nc3ccccc3s2)cc1`, the composite z-score amounted to 1.34 in [1]; 0.776 in [3]; 1.57 in assay [4]; 0.446 in assay [5]; 0.104 in [6]; 0.0711 in assay [7]. Also, the results for the composite z-score in assay [8], in assay [9] and in [10] were 0.83, 0.0329 and 1.52, respectively. In assay [2], this molecule displayed a z-score of -2.

`C=C(COC)C(=O)CC[C@@H](OC(=O)c1ccccc1-c1ccccc1C(=O)O)c1ccc(CO)o1`: the composite z-score in [1] is 0.512; in [3], 1.01; in assay [4], 1.63; in [5], 0.417; in assay [6], -0.256; in assay [7] it was -0.34. The composite z-score is -0.251 in assay [8], 0.709 in [9] and 0.206 in [10]. Also, the z-score in [2] was -4.48.

As to `CCOC(=O)C=Cc1cccc(OC)c1O`, the composite z-score was -0.0381 in assay [1]; -1.23 in assay [3]; 0.155 in [4]; -0.551 in [5]; -0.122 in [6]; -0.212 in assay [7]. Besides, the composite z-score in assay [8] was -0.344; in assay [9], -0.0817; in assay [10], 0.254. Moreover, in assay [2], the z-score is 1.61.
